# Assay results taken from paper PMC11006913.
# Residue numbers refer to the chain shown, from its start.
# Tests used:
# Assay in all cases: PBM; 200 nM protein, PBS
# Settings in all cases: dsDNA, one strand shown
# NKX2-4 [1] = target: T1, NKX2-4 (Homo sapiens, UniProt Q9H2Z4 175-261, P217L)
# T1 sequence: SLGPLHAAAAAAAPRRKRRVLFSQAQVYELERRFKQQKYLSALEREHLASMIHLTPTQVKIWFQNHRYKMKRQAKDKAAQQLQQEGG
# NKX2-4 [2] = target: T2, NKX2-4 (Homo sapiens, UniProt Q9H2Z4 175-261, T231S)
# T2 sequence: T1 sequence with L43P, T57S
# HOXC10 [3] = target: HOXC10 (Homo sapiens, UniProt Q9NYD6 254-340)
# NKX2-4 [4] = target: T3, NKX2-4 (Homo sapiens, UniProt Q9H2Z4 175-261)
# T3 sequence: T1 sequence with L43P
# HOXC10 [5] = target: HOXC10 (Homo sapiens, UniProt Q9NYD6 254-340, K271E)
# NKX2-4 [6] = target: T4, NKX2-4 (Homo sapiens, UniProt Q9H2Z4 175-261, R246Q)
# T4 sequence: T1 sequence with L43P, R72Q
# NKX2-6 [7] = target: T5, NKX2-6 (Homo sapiens, UniProt A6NCS4 118-204, R150C)
# T5 sequence: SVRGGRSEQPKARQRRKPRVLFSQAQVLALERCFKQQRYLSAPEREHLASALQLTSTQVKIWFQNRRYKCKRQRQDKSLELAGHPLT
# HOXB6 [8] = target: HOXB6 (Homo sapiens, UniProt P17509 132-218, K202E)
# HOXB6 [9] = target: HOXB6 (Homo sapiens, UniProt P17509 132-218)
# ALX4 [10] = target: ALX4 (Homo sapiens, UniProt Q9H161 200-286)
# ALX4 [11] = target: ALX4 (Homo sapiens, UniProt Q9H161 200-286, Q225E)
# NKX2-6 [12] = target: T6, NKX2-6 (Homo sapiens, UniProt A6NCS4 118-204)
# T6 sequence: T5 sequence with C33R
# NKX2-6 [13] = target: T7, NKX2-6 (Homo sapiens, UniProt A6NCS4 118-204, F151L)
# T7 sequence: T5 sequence with C33R, F34L
# PRRX1 [14] = target: PRRX1 (Homo sapiens, UniProt P54821 80-166, F113S)
# PRRX1 [15] = target: PRRX1 (Homo sapiens, UniProt P54821 80-166)
# HOXD13 [16] = target: HOXD13 (Homo sapiens, UniProt P35453 263-343, T313R)
# HOXD13 [17] = target: HOXD13 (Homo sapiens, UniProt P35453 263-343)
# HOXD13 [18] = target: HOXD13 (Homo sapiens, UniProt P35453 263-343, T313A)
# MSX2 [19] = target: MSX2 (Homo sapiens, UniProt P35548 130-214, R199I)
# MSX2 [20] = target: MSX2 (Homo sapiens, UniProt P35548 130-214)
# PROP1 [21] = target: PROP1 (Homo sapiens, UniProt O75360 56-141)
# PROP1 [22] = target: PROP1 (Homo sapiens, UniProt O75360 56-141, R99H)
# PROP1 [23] = target: PROP1 (Homo sapiens, UniProt O75360 56-141, F88S)
# MSX2 [24] = target: MSX2 (Homo sapiens, UniProt P35548 130-214, F161Y)
# Sequence of MSX2 (Homo sapiens, UniProt P35548 130-214, F161Y) (P35548 130-214 F161Y): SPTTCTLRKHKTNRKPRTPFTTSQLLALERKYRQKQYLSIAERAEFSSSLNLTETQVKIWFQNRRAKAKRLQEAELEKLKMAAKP
# Sequence of HOXC10 (Homo sapiens, UniProt Q9NYD6 254-340) (Q9NYD6 254-340): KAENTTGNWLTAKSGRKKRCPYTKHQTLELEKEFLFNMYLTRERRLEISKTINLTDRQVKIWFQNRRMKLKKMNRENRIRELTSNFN
# Sequence of ALX4 (Homo sapiens, UniProt Q9H161 200-286, Q225E) (Q9H161 200-286 Q225E): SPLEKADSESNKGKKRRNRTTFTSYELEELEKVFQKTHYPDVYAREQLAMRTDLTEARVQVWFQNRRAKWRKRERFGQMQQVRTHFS
# Sequence of HOXD13 (Homo sapiens, UniProt P35453 263-343, T313A) (P35453 263-343 T313A): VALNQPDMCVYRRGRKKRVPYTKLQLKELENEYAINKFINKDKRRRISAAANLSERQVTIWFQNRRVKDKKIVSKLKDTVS
# Sequence of PROP1 (Homo sapiens, UniProt O75360 56-141, F88S) (O75360 56-141 F88S): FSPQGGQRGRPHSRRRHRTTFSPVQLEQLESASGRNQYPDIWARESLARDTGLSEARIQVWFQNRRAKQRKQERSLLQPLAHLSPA
# Sequence of PROP1 (Homo sapiens, UniProt O75360 56-141, R99H) (O75360 56-141 R99H): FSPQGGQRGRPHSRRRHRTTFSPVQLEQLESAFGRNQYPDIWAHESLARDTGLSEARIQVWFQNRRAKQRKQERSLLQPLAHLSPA
# Sequence of ALX4 (Homo sapiens, UniProt Q9H161 200-286) (Q9H161 200-286): as the sequence (Q9H161 200-286 Q225E) above, with E26Q counted along it
# Sequence of MSX2 (Homo sapiens, UniProt P35548 130-214) (P35548 130-214): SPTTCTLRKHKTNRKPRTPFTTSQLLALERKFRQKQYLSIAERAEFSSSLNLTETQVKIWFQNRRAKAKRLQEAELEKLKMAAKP
# Sequence of HOXB6 (Homo sapiens, UniProt P17509 132-218) (P17509 132-218): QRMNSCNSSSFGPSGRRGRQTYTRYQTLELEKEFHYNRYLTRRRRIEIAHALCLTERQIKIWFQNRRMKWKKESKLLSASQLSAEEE
# Sequence of HOXD13 (Homo sapiens, UniProt P35453 263-343, T313R) (P35453 263-343 T313R): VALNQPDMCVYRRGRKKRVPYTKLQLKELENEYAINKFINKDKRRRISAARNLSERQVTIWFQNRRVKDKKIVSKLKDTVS
# Sequence of HOXB6 (Homo sapiens, UniProt P17509 132-218, K202E) (P17509 132-218 K202E): as the sequence (P17509 132-218) above, with K71E counted along it
# Sequence of MSX2 (Homo sapiens, UniProt P35548 130-214, R199I) (P35548 130-214 R199I): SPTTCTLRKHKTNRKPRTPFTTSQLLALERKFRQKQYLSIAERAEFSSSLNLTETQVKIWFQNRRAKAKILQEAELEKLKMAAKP
# Sequence of PRRX1 (Homo sapiens, UniProt P54821 80-166) (P54821 80-166): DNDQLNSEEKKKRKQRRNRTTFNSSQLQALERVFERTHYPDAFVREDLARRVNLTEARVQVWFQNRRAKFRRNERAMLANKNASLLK
# Sequence of PRRX1 (Homo sapiens, UniProt P54821 80-166, F113S) (P54821 80-166 F113S): as the sequence (P54821 80-166) above, with F34S counted along it
# Sequence of PROP1 (Homo sapiens, UniProt O75360 56-141) (O75360 56-141): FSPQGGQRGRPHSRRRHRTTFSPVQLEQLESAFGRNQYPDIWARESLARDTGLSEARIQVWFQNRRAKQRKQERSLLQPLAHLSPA
# Sequence of HOXC10 (Homo sapiens, UniProt Q9NYD6 254-340, K271E) (Q9NYD6 254-340 K271E): as the sequence (Q9NYD6 254-340) above, with K18E counted along it
# Sequence of HOXD13 (Homo sapiens, UniProt P35453 263-343) (P35453 263-343): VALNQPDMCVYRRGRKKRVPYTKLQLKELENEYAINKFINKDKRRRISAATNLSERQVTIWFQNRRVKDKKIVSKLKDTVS
sequence,measurement,setting,value
CGTCGGGC,binding signal,NKX2-4 [1],"9.35 upbm affinity estimate (log intensity, higher = more binding, comparable within an allelic series)"
same,binding signal,NKX2-4 [2],"9.21 upbm affinity estimate (log intensity, higher = more binding, comparable within an allelic series)"
same,binding signal,HOXC10 [3],"10 upbm affinity estimate (log intensity, higher = more binding, comparable within an allelic series)"
same,binding signal,NKX2-4 [4],"9.36 upbm affinity estimate (log intensity, higher = more binding, comparable within an allelic series)"
same,binding signal,HOXC10 [5],"10.1 upbm affinity estimate (log intensity, higher = more binding, comparable within an allelic series)"
same,binding signal,NKX2-4 [6],"9.37 upbm affinity estimate (log intensity, higher = more binding, comparable within an allelic series)"
AAAGGCGG,binding signal,NKX2-4 [1],"9.6 upbm affinity estimate (log intensity, higher = more binding, comparable within an allelic series)"
same,binding signal,NKX2-4 [2],"9.51 upbm affinity estimate (log intensity, higher = more binding, comparable within an allelic series)"
same,binding signal,NKX2-4 [4],"9.55 upbm affinity estimate (log intensity, higher = more binding, comparable within an allelic series)"
same,binding signal,NKX2-6 [7],"9.54 upbm affinity estimate (log intensity, higher = more binding, comparable within an allelic series)"
same,binding signal,NKX2-4 [6],"9.58 upbm affinity estimate (log intensity, higher = more binding, comparable within an allelic series)"
ACCATTGA,binding signal,NKX2-4 [1],"11.3 upbm affinity estimate (log intensity, higher = more binding, comparable within an allelic series)"
same,binding signal,NKX2-4 [2],"11.5 upbm affinity estimate (log intensity, higher = more binding, comparable within an allelic series)"
same,binding signal,NKX2-4 [4],"11.3 upbm affinity estimate (log intensity, higher = more binding, comparable within an allelic series)"
same,binding signal,HOXB6 [8],"9.55 upbm affinity estimate (log intensity, higher = more binding, comparable within an allelic series)"
same,binding signal,NKX2-4 [6],"11.5 upbm affinity estimate (log intensity, higher = more binding, comparable within an allelic series)"
same,binding signal,HOXB6 [9],"10.2 upbm affinity estimate (log intensity, higher = more binding, comparable within an allelic series)"
CGTCCCGA,binding signal,NKX2-4 [1],"9.52 upbm affinity estimate (log intensity, higher = more binding, comparable within an allelic series)"
same,binding signal,NKX2-4 [2],"9.51 upbm affinity estimate (log intensity, higher = more binding, comparable within an allelic series)"
same,binding signal,ALX4 [10],"8.27 upbm affinity estimate (log intensity, higher = more binding, comparable within an allelic series)"
same,binding signal,NKX2-4 [4],"9.43 upbm affinity estimate (log intensity, higher = more binding, comparable within an allelic series)"
same,binding signal,ALX4 [11],"8.37 upbm affinity estimate (log intensity, higher = more binding, comparable within an allelic series)"
same,binding signal,NKX2-4 [6],"9.52 upbm affinity estimate (log intensity, higher = more binding, comparable within an allelic series)"
AGAAGCCG,binding signal,NKX2-4 [1],"9.64 upbm affinity estimate (log intensity, higher = more binding, comparable within an allelic series)"
same,binding signal,NKX2-4 [2],"9.7 upbm affinity estimate (log intensity, higher = more binding, comparable within an allelic series)"
same,binding signal,NKX2-4 [4],"9.69 upbm affinity estimate (log intensity, higher = more binding, comparable within an allelic series)"
same,binding signal,NKX2-6 [12],"9.29 upbm affinity estimate (log intensity, higher = more binding, comparable within an allelic series)"
same,binding signal,NKX2-4 [6],"9.62 upbm affinity estimate (log intensity, higher = more binding, comparable within an allelic series)"
same,binding signal,NKX2-6 [13],"9.27 upbm affinity estimate (log intensity, higher = more binding, comparable within an allelic series)"
CGAGCTAG,binding signal,NKX2-4 [1],"9.46 upbm affinity estimate (log intensity, higher = more binding, comparable within an allelic series)"
same,binding signal,NKX2-4 [2],"9.32 upbm affinity estimate (log intensity, higher = more binding, comparable within an allelic series)"
same,binding signal,PRRX1 [14],"9.63 upbm affinity estimate (log intensity, higher = more binding, comparable within an allelic series)"
same,binding signal,NKX2-4 [4],"9.31 upbm affinity estimate (log intensity, higher = more binding, comparable within an allelic series)"
same,binding signal,NKX2-4 [6],"9.21 upbm affinity estimate (log intensity, higher = more binding, comparable within an allelic series)"
same,binding signal,PRRX1 [15],"9.54 upbm affinity estimate (log intensity, higher = more binding, comparable within an allelic series)"
ATACTTCA,binding signal,NKX2-4 [1],"12.4 upbm affinity estimate (log intensity, higher = more binding, comparable within an allelic series)"
same,binding signal,NKX2-4 [2],"12.8 upbm affinity estimate (log intensity, higher = more binding, comparable within an allelic series)"
same,binding signal,NKX2-4 [4],"12.3 upbm affinity estimate (log intensity, higher = more binding, comparable within an allelic series)"
same,binding signal,NKX2-4 [6],"12.8 upbm affinity estimate (log intensity, higher = more binding, comparable within an allelic series)"
CTCGAGTA,binding signal,NKX2-4 [1],"12.3 upbm affinity estimate (log intensity, higher = more binding, comparable within an allelic series)"
same,binding signal,NKX2-4 [2],"12.6 upbm affinity estimate (log intensity, higher = more binding, comparable within an allelic series)"
same,binding signal,NKX2-4 [4],"12.1 upbm affinity estimate (log intensity, higher = more binding, comparable within an allelic series)"
same,binding signal,NKX2-4 [6],"12.6 upbm affinity estimate (log intensity, higher = more binding, comparable within an allelic series)"
ACTCAAGT,binding signal,NKX2-4 [1],"12.4 upbm affinity estimate (log intensity, higher = more binding, comparable within an allelic series)"
same,binding signal,NKX2-4 [2],"12.9 upbm affinity estimate (log intensity, higher = more binding, comparable within an allelic series)"
same,binding signal,NKX2-4 [4],"12.3 upbm affinity estimate (log intensity, higher = more binding, comparable within an allelic series)"
same,binding signal,NKX2-6 [7],"11.4 upbm affinity estimate (log intensity, higher = more binding, comparable within an allelic series)"
same,binding signal,NKX2-4 [6],"12.9 upbm affinity estimate (log intensity, higher = more binding, comparable within an allelic series)"
CGCCGCAG,binding signal,NKX2-4 [1],"9.48 upbm affinity estimate (log intensity, higher = more binding, comparable within an allelic series)"
same,binding signal,NKX2-4 [2],"9.2 upbm affinity estimate (log intensity, higher = more binding, comparable within an allelic series)"
same,binding signal,NKX2-4 [4],"9.51 upbm affinity estimate (log intensity, higher = more binding, comparable within an allelic series)"
same,binding signal,HOXD13 [16],"9.57 upbm affinity estimate (log intensity, higher = more binding, comparable within an allelic series)"
same,binding signal,HOXD13 [17],"9.58 upbm affinity estimate (log intensity, higher = more binding, comparable within an allelic series)"
same,binding signal,NKX2-4 [6],"9.58 upbm affinity estimate (log intensity, higher = more binding, comparable within an allelic series)"
same,binding signal,HOXD13 [18],"9.63 upbm affinity estimate (log intensity, higher = more binding, comparable within an allelic series)"
CCCTCATA,binding signal,NKX2-4 [1],"11.6 upbm affinity estimate (log intensity, higher = more binding, comparable within an allelic series)"
same,binding signal,NKX2-4 [2],"11.8 upbm affinity estimate (log intensity, higher = more binding, comparable within an allelic series)"
same,binding signal,NKX2-4 [4],"11.5 upbm affinity estimate (log intensity, higher = more binding, comparable within an allelic series)"
GACTGAGC,binding signal,NKX2-4 [1],"9.79 upbm affinity estimate (log intensity, higher = more binding, comparable within an allelic series)"
same,binding signal,NKX2-4 [2],"9.84 upbm affinity estimate (log intensity, higher = more binding, comparable within an allelic series)"
same,binding signal,NKX2-4 [4],"9.65 upbm affinity estimate (log intensity, higher = more binding, comparable within an allelic series)"
same,binding signal,MSX2 [19],"9.57 upbm affinity estimate (log intensity, higher = more binding, comparable within an allelic series)"
same,binding signal,MSX2 [20],"9.48 upbm affinity estimate (log intensity, higher = more binding, comparable within an allelic series)"
same,binding signal,NKX2-4 [6],"9.92 upbm affinity estimate (log intensity, higher = more binding, comparable within an allelic series)"
same,binding signal,PROP1 [21],"6.86 upbm affinity estimate (log intensity, higher = more binding, comparable within an allelic series)"
same,binding signal,PROP1 [22],"6.74 upbm affinity estimate (log intensity, higher = more binding, comparable within an allelic series)"
same,binding signal,PROP1 [23],"6.66 upbm affinity estimate (log intensity, higher = more binding, comparable within an allelic series)"
same,binding signal,MSX2 [24],"9.49 upbm affinity estimate (log intensity, higher = more binding, comparable within an allelic series)"
